USP7 block: human USP7 deubiquitinase inhibition; Q93009; purified USP7, Ub-rhodamine cleavage fluorescence; inhibition, % at 20 µM; 0.3% of 47,000 active
USP10 inh: human USP10 deubiquitinase inhibition; Q14694; purified USP10, Ub-rhodamine fluorescence, 60 min; inhibition, % at 20 µM; 1.1% of 47,000 active
OTUD3 inh: inhibitors of human OTUD3 deubiquitinase. purified OTUD3, Ub-rhodamine fluorescence, 2 h. 0.7% of 47,000 active. AID 1645858. inhibition, % at 25 µM
UCHL1 inh: human UCHL1 deubiquitinase inhibition; 0.2% of 47,000 active; purified UCHL1, Ub-rhodamine cleavage fluorescence; inhibition, % at 20 µM
Each line names hits and unclear results; the compound was inactive in the other large screens. Only some compounds are listed: those with a hit (about 1.8% of all), similar ones and a draw of the others. Rule as the data show it: active = inhibition above about 30%; inactive = the rest.

COc1cc(NC(=O)Cn2cc(C(=O)c3ccccc3)c(=O)c3cc(Cl)ccc32)cc(OC)c1	USP7 block 51.5, USP10 inh 61.9
O=C(COc1ncnc2sc3c(c12)CCCC3)Nc1ccc2c(c1)OCO2	USP10 inh 31
O=C(Nc1ccc(F)cc1)N1CCN(Cc2nnnn2-c2ccc(F)c(F)c2)CC1	none
COc1cccc(Cn2c(=O)c3c(C(=O)N4CCCCC4)cc(C)nc3n(C)c2=O)c1	none
COCCNC(=O)COc1cccc(-c2nc(-c3ccc(C)cc3)no2)c1	none
N#Cc1cccc(NC(=O)Cn2cccc(-c3nc(-c4ccccc4)no3)c2=O)c1	none
CC1=NOC(CNS(=O)(=O)c2ccccc2)C1 (stereo not given)	none
COC(=O)CSc1nc2ccccc2c(=N)n1-c1ccc(Cl)cc1	none
C[C@@H](NC(=O)c1ccc2c(c1)OCCO2)c1nc2cc(-c3ccccc3F)ncn2n1	OTUD3 inh 42.6
COc1cccc(CCN2C[C@H]3CCN(C(=O)c4cccnc4)CC[C@H]3S2(=O)=O)c1	none
C[C@H](NC(=O)Cc1ccccc1F)c1nc2cc(-c3ccccc3F)ncn2n1	USP10 inh 40.2, OTUD3 inh 35.8
CC1=CN2C(=N)/C(=C/c3cn(Cc4ccc(Cl)cc4)c4ccccc34)C(=O)N=C2S1	none
COc1ccc(-c2noc(-c3nnn(-c4ccccc4Cl)c3C)n2)cc1	none
O=C(CN(CC(=O)NCc1ccccc1Cl)c1nc2ccccc2s1)NCc1ccccc1Cl	USP10 inh 36
COc1ccc(CCC(=O)Nc2nnc(C3CC(=O)N(c4ccc(C)cc4)C3)s2)cc1 (stereo not given)	USP10 inh 38
COc1ccc(NC(=O)[C@H](C)NC(=O)c2cc3c(OC)cccc3[nH]2)cc1Cl	USP7 block 39, USP10 inh 51, OTUD3 inh 88
COc1ccc(NC(=O)C2[C@@H]3C(=O)N(c4ccc5c(c4)OCO5)C(=O)[C@@H]3[C@H]3c4ccccc4C=CN23)cc1 (stereo not given in full)	none
O=S(=O)(c1ccccc1Cl)N1CCN(c2ccc3nnc(-c4ccco4)n3n2)CC1	USP7 block 34.2, USP10 inh 39.2, UCHL1 inh 39.6
COCCN1C[C@H]2CCN(C(=O)CCc3ccccc3C)CC[C@H]2S1(=O)=O	none
CCn1nccc1-c1cccc(-c2noc(-c3cccc(NC(=O)c4ccco4)c3)n2)c1	none
CN(Cc1ccccc1)Cc1nc(-c2ccc(N3CCCCCC3)nc2)no1	none
CC(C)Cc1cc(C(=O)N2CCOCC2c2ccn[nH]2)on1 (stereo not given)	none
CCOc1ccc(C(=O)CCC(=O)Nc2cccc(S(=O)(=O)Nc3cccc(Cl)c3)c2)cc1	USP10 inh 33.4
CNc1nc2c(c(=O)n1C)CN(C(=O)Nc1cccc3ccccc13)CC2	OTUD3 inh 59
CSc1ccc(CNC(=O)Cn2nc(C)c3c(C)n(-c4ccccc4)nc3c2=O)cc1	USP10 inh 45.9
COc1cc2c(cc1OC)CN(c1ncnc3scc(-c4ccccc4)c13)CC2	none
N=C1/C(=C/c2cn(Cc3ccccc3F)c3ccccc23)C(=O)N=C2SC(C(F)(F)F)=NN12	USP7 block 40.9, USP10 inh 50.6
Cc1ccc(NC(=O)c2nnn(CC(=O)Nc3cccc(C)c3C)c2N)cc1C	USP10 inh 36
COc1ccccc1NC(=O)Cn1cc(C(=O)c2ccc(C)cc2)c(=O)c2cc(C)ccc21	none
Cc1c(-c2nc(-c3ccccc3Cl)no2)nnn1-c1cccc(F)c1	USP10 inh 38
c1ccc(N2CCN(c3nc(NCC4CCCO4)c4ccccc4n3)CC2)cc1 (stereo not given)	none
COc1ccccc1NS(=O)(=O)c1cc([N+](=O)[O-])ccc1NCC1COc2ccccc2O1 (stereo not given)	none
COc1ccc(-c2cc3nc([C@H](C)NC(=O)Cc4ccccc4C)nn3cn2)cc1	USP7 block 32.2, USP10 inh 36.4, OTUD3 inh 46.7
COc1ccc(NC(=O)Cn2cc(C(=O)c3ccc(F)cc3)c(=O)c3cc(C)ccc32)cc1	USP10 inh 41
Cc1ccc(C2(C)NC(=O)N(Cc3ncc(-c4ccc(Cl)cc4)o3)C2=O)cc1 (stereo not given)	none
NC(=O)[C@@H]1CN2CCN(S(=O)(=O)c3ccccc3)C[C@@H]2[C@H]1c1ccccc1	none
CCOc1ccccc1NC(=O)CN1C(=O)C(C)N(c2ccc(C)cc2)C1=O (stereo not given)	none
C=C/C=C(\C)CCC(O)C/C=C\C=C(/C)C(O)CC/C=C/C=C\C=C/C[C@@H]1OC(=O)C=C(C)[C@@H]1C (stereo not given in full)	none
O=C(NCc1ccc(Cl)cc1)c1cc2c(s1)-c1ccccc1OC2	USP10 inh 43.7
O=C(Nc1ccccc1)C1CCCN(C(=O)Cc2cccs2)C1 (stereo not given)	none
C/C(=C\Cc1c(O)cc(C)c(C=O)c1O)CC[C@@]1(C)[C@H](C)CCC(=O)[C@@H]1C	USP10 inh 37.5
Cc1ccc(S(=O)(=O)Nc2ccc(C)n(CC(=O)N3CCCC3)c2=O)cc1	none
CC(=O)N1CCc2cc(S(=O)(=O)N3CCN(c4ccccn4)CC3)ccc21	none
Cc1cc(C)cc(N(CCC(=O)Nc2ccc(N3CCOCC3)cc2)S(=O)(=O)c2ccc(Cl)cc2)c1	OTUD3 inh 35
N#Cc1cccc(NC(=O)Nc2cccn(Cc3ccccc3F)c2=O)c1	USP10 inh 71, OTUD3 inh 84, UCHL1 inh 35
COc1cc(NC(=O)Cn2nc(-c3ccc(F)cc3)ccc2=O)ccc1-n1cnnn1	USP10 inh 50.6
COc1cc(NC(=O)CSc2ncnc3scc(-c4ccccc4)c23)c(C(=O)O)cc1OC	USP10 inh 30.1
COc1ccc(NC(=O)CNC(=O)c2ccc3nc(-n4cccc4)sc3c2)cc1	OTUD3 inh 32.3
Cc1ccc(S(=O)(=O)CCc2nc(S(=O)(=O)c3ccc(C)cc3)c(NCc3ccccc3)o2)cc1	none
CC(c1ccccc1)N1CC(O)=C(c2nc3ccccc3s2)C1=N (stereo not given)	USP7 block 30, USP10 inh 45
O=c1ccc(-c2cc3ccccc3o2)cn1Cc1ccccc1-c1ccccc1	OTUD3 inh 46, UCHL1 inh 38
Cc1ccc(C)c(S(=O)(=O)N2CCN(c3ccc4nnc(-c5ccco5)n4n3)CC2)c1	USP7 block 37.4, USP10 inh 39.4, UCHL1 inh 45.0
COc1cc(-c2nc3c(c(=O)c4ccccc4n3C)c(=O)n2Cc2ccco2)cc(OC)c1OC	none
CCc1cc(=O)n(CC(=O)Nc2cc(C)ccc2OC)c(N2CCOCC2)n1	OTUD3 inh 37
O=C(CN(Cc1ccccc1)S(=O)(=O)c1ccccc1)NCc1ccccc1Cl	none
Cn1c2ccccc2c(=O)c2c(=O)n(Cc3ccco3)c(-c3ccccc3F)nc21	USP10 inh 61
C[C@@H](NC(=O)C1CCCCC1)c1nc2cc(-c3ccccc3F)ncn2n1	none
C[C@@H](NC(=O)c1ccc2c(c1)OCO2)c1nc2cc(-c3ccccc3F)ncn2n1	none
O=C(Nc1ccc2c(c1)OCO2)c1ccc2noc(-c3ccc(Cl)cc3)c2c1	none
